A selection: hits, their analogues and other compounds. The true share with any hit is near 3.3%.
TPT1 inh: Candida albicans TPT1 enzyme inhibitors, primary screen, biochemical, fluorescence polarization; recombinant caTPT1, FP RNA substrate dephosphorylation; inhibition, % at 5 µM; 300,000 tested, 0.81% active;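 active = inhibition above the mean of all tested compounds plus 3 SD, set per screening campaign, cut at about 24% in these data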;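 note: plate controls were DMSO alone for no effect and ferristatin control at 100 nM for full effect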
HNF4A DNA FP: change in binding of human HNF4A to DNA, primary screen, biochemical, fluorescence polarization, FITC-DNA | Hepatocyte nuclear factor 4-alpha (Homo sapiens), P41235 | 1 h | activity change, % at 10 µM | 360,000 tested, 0.3% active | AID 1224865, 2016; in the data active = activity change above about 30%, passing the limit was not always enough
CTSL1 counter: Fasciola hepatica cathepsin L1 inhibitors, primary screen, counter-screen for PFM18AAP inhibitor project, biochemical, QFRET, fluorogenic peptide substrate; 300,000 tested, 0.49% active; AID 1906, 2009; inhibition, % at 5.96 µM; recombinant F. hepatica cathepsin L1, Z-Leu-Arg-MCA fluorescence;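 active = inhibition above the mean of all tested compounds plus 3 SD, set per screening campaign, cut at about 17% in these data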;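 note: 0% = plate median of test compound wells and 100% = 1 µM Z-Phe-Ala-diazomethylketone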
NRP1-CendR mod: modulators of CendR peptide binding to NRP-1, primary screen, biochemical, fluorescence polarization, uHTS; inhibition, % at 25 µM; AID 602438, 2012; 360,000 tested, 0.85% active; FAM-RPARPAR peptide binding to NRP-1;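 active = inhibition or corrected inhibition above about 18%, plus a signal ratio from 0.5 to 1.5, limit read from the data, passing the limit was not always enough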
PHOSPHO1 inh: PubChem AID 1565; recombinant PHOSPHO1, absorbance phosphatase assay; Phosphoethanolamine/phosphocholine phosphatase (Homo sapiens), Q8TCT1; 290,000 tested, 1.1% active; inhibition, % at 13.3 µM; in the data active = inhibition above about 60%
Target sequence (Q8TCT1 whole entry, looked up): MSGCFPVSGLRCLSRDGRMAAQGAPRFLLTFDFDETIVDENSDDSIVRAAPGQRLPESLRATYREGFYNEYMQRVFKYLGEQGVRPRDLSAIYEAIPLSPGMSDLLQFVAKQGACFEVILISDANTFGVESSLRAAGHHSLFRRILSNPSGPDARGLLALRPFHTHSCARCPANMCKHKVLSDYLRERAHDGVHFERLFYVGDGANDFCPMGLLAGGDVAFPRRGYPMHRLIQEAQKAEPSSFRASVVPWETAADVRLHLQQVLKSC
Rpn11 inh: Rpn11 (PSMD14) deubiquitinase inhibitors, primary screen, biochemical, fluorescence polarization, uHTS | human 26S proteasome, Ub4-pepOG fluorescence polarization; 20S core pre-blocked with epoxomicin | inhibition, % at 20 µM | 360,000 tested, 0.59% active | AID 588493, 2011;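 active = inhibition at 20 µM, scaled to each plate's controls, above about 33%, limit read from the data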
TPT1 inh confirm: Candida albicans TPT1 inhibitors, confirmation, biochemical, fluorescence polarization, triplicate; 2,400 tested, 74% active; recombinant caTPT1, RNase T1 coupled; inhibition, % at 5 µM; shares compounds with TPT1 inh;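 active = inhibition above the primary screen limit, the mean inhibition of all tested compounds plus 3 SD, cut at about 25% in these data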
RNase T1 inh: RNase T1 inhibitors, counter-screen for TPT1 inhibitor project, biochemical, fluorescence polarization; RNase T1 cleavage, 1536-well; shares compounds with TPT1 inh; 2,400 tested, 83% active; inhibition, % at 5 µM; AID 2153, 2009;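 active = inhibition above the solvent-only control well mean plus 3 SD, limit set per screening run, cut at about 23% in these data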;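 note: plate controls were DMSO wells with enzyme for no effect and wells without RNase T1 for full effect; inhibitors block cleavage so intact labeled substrate keeps polarization high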
Target sequence (P00651 whole entry, looked up): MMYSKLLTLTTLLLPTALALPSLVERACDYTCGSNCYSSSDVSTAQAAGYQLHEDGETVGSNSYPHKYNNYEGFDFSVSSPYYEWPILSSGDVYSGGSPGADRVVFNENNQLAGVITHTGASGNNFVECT
Rpn11 confirm: Rpn11 (PSMD14) deubiquitinase inhibitors, confirmation, biochemical, fluorescence polarization, single concentration; shares compounds with Rpn11 inh; purified human 26S proteasome, Ub4-pepOG fluorescence polarization; proteasome pretreated with epoxomicin; 1,900 tested, 29% active; inhibition, % at 20 µM
MMP-2 inh: MMP-2 enzyme inhibition, confirmation, counter-screen for RPN11 inhibitor project, biochemical, fluorescence, single concentration. shares compounds with Rpn11 inh. recombinant MMP-2, FRET peptide cleavage fluorescence. inhibition, % at 20 µM. 1,900 tested, 4% active. AID 602330, 2012;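 note: human MMP-2 activated beforehand with APMA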
Thrombin FP: bovine thrombin protease inhibition, confirmation, counter-screen for Rpn11 inhibitor project, biochemical, fluorescence polarization, single concentration. inhibition, % at 20 µM. bovine thrombin cleavage of Ub4-pepOG. 1,900 tested, 13% active. shares compounds with Rpn11 inh;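 active = mean inhibition at least 40% at 20 µM, or signal 3 deviations below plate average, so some actives read negative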;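 note: plate controls were thrombin with DMSO for no effect and buffer wells lacking thrombin for full effect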
Active calls of the source: *; · = no result shown. Cut-off read from the data, not from the text of the source, unless noted: active = inhibition above about 40%; inactive = the rest.

SMILES | TPT1 inh | HNF4A DNA FP | CTSL1 counter | NRP1-CendR mod | PHOSPHO1 inh | Rpn11 inh | TPT1 inh confirm | RNase T1 inh | Rpn11 confirm | MMP-2 inh | Thrombin FP
COc1ccc(-n2c(/C=C/c3ccc4c(c3)OCO4)nc3ccccc3c2=O)cc1 | -1 | 1 | 6 | -59 | 1 | -7 | · | · | · | · | ·
Cc1ccc(N/N=C/c2c(O)n(-c3ccccc3)c(=O)[nH]c2=O)cc1 | 3 | 0 | 7 | 2 | -2 | 10 | · | · | · | · | ·
CN1C(=O)C(=Cc2ccc(N3CCCCC3)o2)C(=O)N(C)C1=S | 85* | 133 | 4 | -51 | 4 | · | 105* | 111* | · | · | ·
C#C[C@@]1(O)CCC2C3CCC4=C/C(=N/OCC(=O)NC(CCC(N)=O)C(=O)O)CC[C@]4(C)C3CC[C@@]21C (some centres not stated) | 1 | 3 | -2 | -1 | 22 | -1 | · | · | · | · | ·
C=CCn1c(O)c(/C=C/C=Nc2ccccc2)c(=O)[nH]c1=O | 84* | 33 | 5 | 17 | 14 | 88* | 107* | 129* | 98* | -59 | -47
COc1ccc(OC(=O)N(C)C[C@H]2OCc3cnnn3CCCC(=O)N([C@@H](C)CO)C[C@H]2C)cc1 | · | -6 | · | 14 | · | -3 | · | · | · | · | ·
O=c1[nH]c(=O)n(-c2cccc(F)c2)c(O)c1/C=C1\C=Nc2ccccc21 | 37* | -1 | 0 | 1 | 23 | 62* | -57 | -39 | 9 | -22 | 3
O=C1CC(=O)N(c2ccccc2F)C(=O)N1 | 9 | 4 | 1 | -1 | 24 | 3 | · | · | · | · | ·
O=C1NC(=S)N(c2ccc(F)cc2)C(=O)/C1=C/c1ccccc1O | -2 | 6 | 0 | 4 | 18 | -4 | · | · | · | · | ·
CCn1c(NN=O)nc2ccccc21 | -3 | 5 | -1 | -1 | 15 | 26 | · | · | · | · | ·
CN(C)c1ccc(/C=C2\C(=O)NC(=O)N(CCc3ccc(F)cc3)C2=O)cc1 | 30* | 10 | 1 | -2 | 9 | 50* | 67* | 86* | 10 | 1 | -90
COC(=O)C1=C(c2ccc(Cl)c(C(F)(F)F)c2)C[C@@H]2CC[C@H]1N2C(=O)NCCNC(C)=O | · | 2 | · | 24* | · | -2 | · | · | · | · | ·
CCN(CC)c1ccc(/C=C/[N+](=O)[O-])cc1 | 127* | 3 | 2 | -123 | 17 | 68* | 118* | 117* | 50* | -45 | 53*
COc1ccc(-n2nc(C(=O)NCC(=O)N3CCC4(CC3)OCCO4)c3ccccc3c2=O)cc1Cl | -1 | 0 | 1 | -6 | 48 | 1 | · | · | · | · | ·

Screening results deposited in PubChem BioAssay by several laboratories.
